According to PubChem BioAssay AID431 (Sanford-Burnham Center for Chemical Genomics, 2006):
In all, about 63,000 compounds went through this assay and about 1,100 (1.7%) were called active. The list comes from a sample in which actives are over-represented; it also holds similar structures and randomly drawn compounds. Potency and affinity values are given separately. Unmarked numbers belong to inactive results.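 Rule for the calls: active = compounds whose percent cytotoxicity in the single-dose primary screen, scaled between solvent and toxic-drug controls, exceeds 50; inactive = the rest.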

Assay: cytotoxicity in KRAS-transformed pancreatic duct cells, primary screen, cell-based, fluorescence, HTS (AID 431);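 note: 0% = DMSO solvent wells and 100% = doxorubicin-treated wells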
Conditions: HPDE-C7K KRASV12 cells, Alamar Blue viability, 48 h; at 10 µM; hits give high values

| SMILES | cytotoxicity |
| --- | --- |
| CCC1(C)Cc2c(sc3c2c(=O)n(C)c2nnc(SCc4ccccc4)n32)CO1 (configuration not stated) | 3.4% |
| Cc1cccc(NC(=O)c2ccc(S(=O)(=O)N3CCCCC3)cc2)n1 | 2.7% |
| CCc1nnc(NC(=O)c2ccc(S(=O)(=O)N(CCOC)CCOC)cc2)o1 | -0.3% |
| CCn1c(SCC(=O)Nc2cc(C)ccc2C)nc2c(c1=O)SC(C)C2 (configuration not stated) | 8.9% |
| Cc1cccc2cc(C(c3nnnn3CC3CCCO3)N3CCc4ccccc4C3)c(=O)[nH]c12 (configuration not stated) | -7.5% |
| COc1ccc(CSc2nnc(N)s2)cc1F | 49.9% |
| O=C(c1cc2ccccn2n1)N1CCCC1 | 8% |
| Cc1cccc2cc(C#N)c(SCC(=O)N3CCC(C)CC3)nc12 | 2.7% |
| CCc1c(C)nc(Nc2nc(C)c3cc(OC)ccc3n2)[nH]c1=O | 49.1% |
| CNc1sc(C(=O)c2cccs2)c(N)c1-c1nc2ccccc2s1 | 33.2% |
| CC(=O)c1sc(NC(=O)c2ccco2)nc1-c1ccccc1 | 6.3% |
| Oc1ccc(-c2[nH]ncc2-c2ccc(Cl)cc2)c(O)c1 | 49.9% |
| COc1cc(NS(=O)(=O)c2ccc(C)cc2C)cc(OC)c1OC | 30.3% |
| O=C1c2ccccc2C(=O)N1CCc1nc(-c2cccnc2)no1 | -7.3% |
| CCn1c2ccccc2c2cc(C3C(C#N)=C(C)NC(C)=C3C#N)ccc21 | 7.6% |
| Brc1ccc(-c2nc(-c3ccncc3)no2)o1 | 0.3% |
| O=C(Nc1ccc(Oc2ccc(NC(=O)c3ccco3)c(NC(=O)c3ccco3)c2)cc1)c1ccco1 | 29.9% |
| CCN(CC(=O)Nc1ccc2c(c1)OCCO2)Cc1cc(=O)oc2c(C)c(C)ccc12 | 9.3% |
| Nc1c(C(=O)OCC2CCCO2)c2nc3ccccc3nc2n1C1CCCCC1 (configuration not stated) | -9.6% |
| CCCn1nnnc1SCC(=O)c1ccc(NC(C)=O)cc1 | -3.8% |
| CN(C1CCCCC1)S(=O)(=O)c1ccc(NC(=O)C2CCCCC2C(=O)O)cc1 (configuration not stated) | -5.7% |

| SMILES | cytotoxicity |
| --- | --- |
| Cc1cc(=O)c2cc(Cl)ccc2[nH]1 | -4.6% |
| O=C1C(Cl)=C(NCC2CCCO2)C(=O)N1CCc1ccccc1 (configuration not stated) | -4.3% |
| CCCCn1c(NC(C)=O)c(C#N)c2nc3ccccc3nc21 | -0.1% |
| Oc1cccc(-c2nc3ccccc3s2)c1 | 0.9% |
| CC(=O)Oc1c(Cl)c(N2CCOCC2)c(OC(C)=O)c2ccccc12 | -27.5% |
| CN(C)c1ccc(-c2nn3c(-c4ccccc4Cl)nnc3s2)cc1 | 57.1% (active) |
| CCOC(=O)c1c(C)oc2c1cc(O)c1ccccc12 | 14% |
| NC(=O)CSc1nc2ccccc2n1-c1ccccc1 | 8.7% |
| O=C(c1ccco1)N1CCN(C(=O)c2cc(-c3ccncc3)nc3ccc(Br)cc23)CC1 | 1.3% |
| CC(C)C1Cc2c(sc3c2c(=O)n(Cc2ccccc2)c2nncn32)CO1 (configuration not stated) | 1.7% |
| Cc1occc1-c1nc(-c2ccccn2)no1 | -13.5% |
| CCOC(=O)Cc1nnc2c(Nc3ccccc3F)nc3nonc3n12 | 53.8% (active) |
| CCCn1c(CNS(=O)(=O)c2ccc(C)cc2)nc2ccccc21 | 5.2% |
| CCOC(=O)CC(=O)Nc1nnc(C(C)C)s1 | -20.6% |
| CCn1nnnc1SCCSc1nnnn1CC | 9.6% |
| CCCc1[nH]nc2c1C(c1ccncc1)C(C#N)=C(N)O2 (configuration not stated) | -1.2% |
| Cc1cc(C)nc(SC2=CS(=O)(=O)c3ccccc32)n1 | 2.9% |
| CCOC(=O)Nc1sc(=S)n(C)c1C | -11.2% |
| CC(=O)O[C@@]12CO[C@@H]1C[C@H](O)[C@@]1(C)C(=O)[C@H](O)C3=C(C)[C@@H](OC(=O)[C@H](O)[C@@H](NC(=O)OC(C)(C)C)c4ccccc4)C[C@](O)([C@@H](OC(=O)c4ccccc4)[C@H]21)C3(C)C | 52.1% (active) |
| CCOC(=O)c1c(NC(=O)CSc2nnc(CNc3ccc(F)cc3)o2)sc(C)c1C | -12.6% |
| CC1Cn2c(nnc2-c2cccc(N)c2)S1 (configuration not stated) | -6.4% |

| SMILES | cytotoxicity |
| --- | --- |
| CN1CCN(c2nc(-c3ccccc3)nc3c2oc2ccccc23)CC1 | 24.2% |
| CCOC(=O)N1CCN(C(=O)c2ccc3c(c2)NC(=O)C(N2CCOCC2)S3)CC1 (configuration not stated) | -7.4% |
| Cc1ccc(NC(=O)CC(O)(C(F)(F)F)C(F)(F)F)c(Br)c1 | -6.8% |
| CCc1ccc(C2CC(=O)N3CN(c4ccccc4)CSC3=C2C#N)cc1 (configuration not stated) | 2.4% |
| Nc1c(S(=O)(=O)c2cccs2)c2nc3ccccc3nc2n1/N=C/c1cccc(O)c1 | 65.7% (active) |
| Cc1oc(-c2cccs2)nc1CS(=O)CC(=O)NCCCOC(C)C (configuration not stated) | -12.2% |
| COc1ccc2nc3c(cc2c1)c(NC(=O)c1cccs1)nn3CC(C)C | 52.8% (active) |
| CCN1C(=O)c2cccc3c(NC(=O)c4ccc(S(=O)(=O)N(C)C)cc4)ccc1c23 | 0% |
| CCSc1nnc(NC(=O)CSc2nnc(Cc3cccn3C)n2-c2ccc(F)cc2)s1 | 49.5% |
| Cc1[nH]c2ccc(-c3nnc(SCC(=O)c4ccc(F)cc4)o3)cc2c1C | -0.1% |
| Cc1cccc2cc(C#N)c(N3CCN(C)CC3)nc12 | 1.8% |
| CCOC(=O)c1ccc(NC(=O)N2CCc3ccccc32)cc1 | 16.1% |
| Cc1onc(-c2ccccc2)c1C(=O)N1CCCN(C(=O)c2c(-c3ccccc3)noc2C)CC1 | -5.2% |
| Cc1cc(C2N=C(N)Nc3nc4ccccc4n32)c(C)n1-c1ccccc1Cl (configuration not stated) | 5.7% |
| Cc1ccc2nc(Nc3nc(C)cc(C(F)(F)F)n3)nc(C)c2c1 | -18.7% |
| Cc1cc(C)nc(SCc2nnc(SCC(=O)N3CCCc4ccccc43)n2C)n1 | 9.2% |
| O=[n+]1cc(-c2ccc(F)cc2)n([O-])c2c1CCC2 | -13.4% |
| O=C(Nc1nncs1)c1ccc(N2C(=O)C3C4C=CC(C4)C3C2=O)cc1 (configuration not stated) | 10.1% |
| COc1ccccc1NS(=O)(=O)c1ccc(NC(C)=O)cc1 | 1.6% |
| CCOC(=O)Nc1ccc2c(c1)Sc1ccccc1N2C(=O)CCN1CCOCC1 | 1.2% |
